Results taken from PubChem BioAssay (NCATS).
Results filed as inconclusive are left out. The source made the active and inactive calls. Calls come from the whole dose curve; as a rule, active = well fitted curve in the direction sought with a large enough effect; inconclusive = small, poorly fitted or top-dose-only effect, or another doubt; inactive = no such curve, though single readings can be large; an effect the other way counts as inactive or inconclusive.

target: Calcium and integrin-binding protein 1 (Homo sapiens) (UniProt Q99828); experiment: Confirmatory qHTS for Identification of Calcium Integrin Binding Protein 1 (CIB1) Competitor (AID 1508617); settings: CIB1 binding competition assay, biochemical qHTS; series mostly up to 114 µM; activity change, negative = inhibition: at the top concentration; note: nearly all actives have a fitted effect of over 65% in size; note: potency is the fitted concentration of half-maximal effect; for activity change, negative = inhibition: % is set by controls: 0 for no effect and ±100 for the full control effect
Outline: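 FP competition: CIB1-GST (1 uM final) in 5 mM HEPES pH 7.4, 125 mM NaCl, 5 mM CaCl2, 0.01% Tween20 preincubated 15 min RT with compounds (up to 114 uM), then FITC-alphaIIb peptide (100 nM), 15 min RT; Ex 480/Em 540.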

Sequence of Calcium and integrin-binding protein 1 (Homo sapiens) (Q99828 whole entry, looked up): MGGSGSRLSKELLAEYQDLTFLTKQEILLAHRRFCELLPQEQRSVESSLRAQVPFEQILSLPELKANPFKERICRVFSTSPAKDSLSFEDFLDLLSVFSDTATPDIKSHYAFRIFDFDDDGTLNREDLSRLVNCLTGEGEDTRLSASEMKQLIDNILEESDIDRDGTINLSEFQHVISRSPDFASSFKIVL

Compound	activity change, negative = inhibition	Potency
CC(=O)NC(Cc1ccccc1)C(=O)O (configuration not stated)	-1.78% (inactive)	
C=Cc1c(C)c2cc3[nH]c(cc4nc(cc5nc(cc1[nH]2)C(C)=C5CCC(=O)O)C(CCC(=O)O)=C4C)c(C)c3C=C		25.1 µM (active)
Cc1cc(C(C#N)c2ccc(Cl)cc2)c(Cl)cc1NC(=O)c1cc(I)cc(I)c1O (configuration not stated)	4.09% (inactive)	

target: Calcium and integrin-binding protein 1 (Homo sapiens) (UniProt Q99828); experiment: Validation qHTS for Identification of Calcium Integrin Binding protein 1 (CIB1) Competitor (AID 1508618); settings: CIB1-GST / FITC-alphaIIb peptide fluorescence polarization; series mostly up to 114 µM; activity change, negative = inhibition: at the top concentration; note: % is set by controls: 0 for no effect and ±100 for the full control effect
Outline: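 Fluorescence polarization with 1 uM CIB1-GST and 100 nM FITC-alphaIIb peptide in HEPES pH 7.4, NaCl, 5 mM CaCl2, Tween20. Compounds at up to 114 uM final, preincubated with protein 15 min; read after 15 min more at RT.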

Compound	activity change, negative = inhibition
CC(C)C(=O)c1c(C(C)C)nn2ccccc12	7.11% (inactive)
CC(=O)OCC(=O)[C@@]1(O)CC[C@H]2[C@@H]3CCC4=CC(=O)CC[C@]4(C)[C@H]3C(=O)C[C@@]21C	5.86% (inactive)
Cc1cc(N)c2ccccc2[n+]1CCCCCCCCCC[n+]1c(C)cc(N)c2ccccc21	33.8% (inactive)
C[C@H](NC(CCc1ccccc1)C(=O)O)C(=O)N1CCC[C@H]1C(=O)O (some centres not stated)	6.76% (inactive)
CN(C)CCOC(C)(c1ccccc1)c1ccccn1 (configuration not stated)	9.45% (inactive)

target: Calcium and integrin-binding protein 1 (Homo sapiens) (UniProt Q99828); experiment: Primary qHTS for Identification of Calcium Integrin Binding Protein 1 (CIB1) Competitor (AID 1508620); settings: CIB1-GST / FITC-alphaIIb peptide fluorescence polarization; series mostly up to 114 µM; activity change, negative = inhibition: at the top concentration;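 note: GST tagged CIB1 binding a fluorescein labelled alphaIIb integrin peptide tracer; top concentration of the series differs between compounds; % is set by controls: 0 for no effect and ±100 for the full control effect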
Outline: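 CIB1-GST (1 uM final) and compound incubated 15 min at room temperature before adding FITC-alphaIIb peptide tracer (100 nM final). Competition for binding read by fluorescence polarization (ex 480, em 540) after another 15 min at room temperature.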

Compound	activity change, negative = inhibition	outcome
COc1ccc2c(c1)C(=O)N(CCc1ccc(S(=O)(=O)NC(=O)NC3CCCCC3)cc1)C(=O)C2(C)C	-3.08% (inactive)	
CC(C)C(=O)c1c(C(C)C)nn2ccccc12	3.26% (inactive)	
CN(C)CCN(Cc1ccccc1)c1ccccn1	38.8% (inactive)	
CC1(C)OC(=O)NC1=O	1.91% (inactive)	
CO/N=C(\C(=O)N[C@@H]1C(=O)N2C(C(=O)O)=C(CSc3nc(=O)c(O)nn3C)CS[C@H]12)c1csc(N)n1	-27.2% (inactive)	
CN(C)CCCN1c2ccccc2Sc2ccc(Cl)cc21	6.28% (inactive)	
CC(=O)NC(Cc1ccccc1)C(=O)O (configuration not stated)	5.35% (inactive)	
CC(C(O)c1ccc(O)cc1)N1CCC(Cc2ccccc2)CC1 (configuration not stated)		inactive
CN1[C@@H]2CC[C@H]1CC(OC(=O)C(O)c1ccccc1)C2 (some centres not stated)	-2.76% (inactive)	
N[C@@H](CSCCCO)C(=O)O	3.15% [at 57.7 µM] (inactive)	
CC(=O)OCC(=O)[C@@]1(O)CC[C@H]2[C@@H]3CCC4=CC(=O)CC[C@]4(C)[C@H]3C(=O)C[C@@]21C	-2.05% (inactive)	
CCCCc1ncc(/C=C(\Cc2cccs2)C(=O)O)n1Cc1ccc(C(=O)O)cc1		inactive
O=c1cc(CO)occ1O	-0.0072% (inactive)	
CNCCCC1c2ccccc2C=Cc2ccccc21	-2.21% (inactive)	
Cc1c(O)cccc1C(=O)N[C@@H](CSc1ccccc1)[C@H](O)CN1C[C@H]2CCCC[C@H]2C[C@H]1C(=O)NC(C)(C)C	-0.3% (inactive)	
CC1(C)Oc2ccc(C#N)cc2[C@@H](N2CCCC2=O)[C@@H]1O	3.48% (inactive)	
CCN(CC)CCNC(=O)c1c(C)[nH]c(/C=C2\C(=O)Nc3ccc(F)cc32)c1C	37.6% (inactive)	
Nc1ccc(S(=O)(=O)Nc2ccccc2)cc1	1.81% (inactive)	
CCCCCCCCCCCCCCCC(=O)NCCO	2% (inactive)	

Compound	activity change, negative = inhibition	outcome
Oc1cn2c(n1)Nc1ccc(Cl)c(Cl)c1C2	2.41% [at 57.7 µM] (inactive)	
CC(=O)c1ccc2c(c1)N(CCCN(C)C)c1ccccc1S2	-1.91% (inactive)	
CN1CCN(C2Cc3ccccc3Sc3ccc(Cl)cc32)CC1 (configuration not stated)	-8.5% (inactive)	
OCc1cc(C(O)CNCCCCCCOCCCCc2ccccc2)ccc1O (configuration not stated)	-3.04% (inactive)	
NC1CCN(c2cccc(Cl)n2)CC1	0.119% (inactive)	
CN(C)CCC=C1c2ccccc2CCc2ccccc21	-2.24% (inactive)	
C=CCn1c(=O)n([C@@H]2O[C@H](CO)[C@@H](O)[C@H]2O)c2nc(N)[nH]c(=O)c21	1.17% (inactive)	
CNC(=O)Oc1ccc2c(c1)[C@]1(C)CCN(C)[C@@H]1N2C		inactive
CCN(CC)CCOC(=O)C1(C2CCCCC2)CCCCC1	0.866% (inactive)	
NC(=O)NNc1ccccc1	-2.6% (inactive)	
NC1[C@H]2CN(c3nc4c(cc3F)c(=O)c(C(=O)O)cn4-c3ccc(F)cc3F)C[C@@H]12 (some centres not stated)	-0.388% (inactive)	
NC(=O)NC(=O)Cc1ccccc1	2.96% (inactive)	
Cc1cc(N)c2ccccc2[n+]1CCCCCCCCCC[n+]1c(C)cc(N)c2ccccc21	0.401% (inactive)	
CN1CCCCC1CCN1c2ccccc2Sc2ccc(S(C)=O)cc21 (configuration not stated)	3.93% (inactive)	
C[C@H](NC(CCc1ccccc1)C(=O)O)C(=O)N1CCC[C@H]1C(=O)O (some centres not stated)	1.23% (inactive)	
COc1cc(C)c(Cc2cnc(N)nc2N)cc1OC	4.46% (inactive)	
CN(C)CCOC(C)(c1ccccc1)c1ccccn1 (configuration not stated)	-2.55% (inactive)	
O=C1N=C(O)CN1/N=C/c1ccc(-c2ccc([N+](=O)[O-])cc2)o1	-14.8% (inactive)	
CSc1ccc2c(c1)N(CCC1CCCCN1C)c1ccccc1S2 (configuration not stated)	0.0331% (inactive)	

tested on: not listed separately; experiment: Counterscreen qHTS for small molecule stabilizers of the endoplasmic reticulum resident proteome: GLuc-NoTag assay (AID 1508627); settings: Gaussia luciferase NoTag secretion counterscreen, luminescence, thapsigargin 100 nM for final 4 h; series mostly up to 76.4 µM; activity change, negative = inhibition: at the top concentration; note: potency is the fitted concentration of half-maximal effect;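 for activity change, negative = inhibition: SH-SY5Y cells given compound then 100 nM thapsigargin to empty ER calcium; 0% = thapsigargin alone and -100% = DMSO vehicle control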
Outline: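 Counterscreen line: SH-SY5Y-GLuc-NoTag cells, treated with compound 19 hr before a 4 hr, 100 nM thapsigargin calcium depletion. Secreted Gaussia luciferase in the medium was measured by luminescence after coelenterazine was added (0.07x final), with cells unlysed.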

Compound	activity change, negative = inhibition	Potency
CC(C(O)c1ccc(O)cc1)N1CCC(Cc2ccccc2)CC1 (configuration not stated)	-13.4% (inactive)	
O=c1cc(CO)occ1O	0.619% (inactive)	
CCCCCCCCCCCCCCCC(=O)NCCO	-10.4% (inactive)	
CC(=O)c1ccc2c(c1)N(CCCN(C)C)c1ccccc1S2	-18.3% (inactive)	
C=CCn1c(=O)n([C@@H]2O[C@H](CO)[C@@H](O)[C@H]2O)c2nc(N)[nH]c(=O)c21	19.4% (inactive)	
CCN(CC)CCOC(=O)C1(C2CCCCC2)CCCCC1	-22% (inactive)	
NC1[C@H]2CN(c3nc4c(cc3F)c(=O)c(C(=O)O)cn4-c3ccc(F)cc3F)C[C@@H]12 (some centres not stated)	10.4% (inactive)	
CN1CCCCC1CCN1c2ccccc2Sc2ccc(S(C)=O)cc21 (configuration not stated)	9.15% [at 19.8 µM] (inactive)	
COc1cc(C)c(Cc2cnc(N)nc2N)cc1OC	2.67% (inactive)	
O=C1N=C(O)CN1/N=C/c1ccc(-c2ccc([N+](=O)[O-])cc2)o1		inactive
CSc1ccc2c(c1)N(CCC1CCCCN1C)c1ccccc1S2 (configuration not stated)		50.1 µM (active)
